Experimental findings from PubChem BioAssay (Tox21) are described below.

Each structure is given as a SMILES string. Unmarked numbers belong to inactive results. Results filed as inconclusive are left out. Active and inactive are the calls of the source. Unless noted, the call rests on the fitted dose curve; in most records, active means well fitted curve in the direction sought with a large enough effect in the repeat runs; inconclusive means weak or mixed curves; inactive means no such curve, though single readings can be large; an effect the other way counts as inactive or inconclusive.

Experiment [1] is described as follows: qHTS assay to test for compound auto fluorescence at 535 nm (green) in HEK293 cells (AID 720680). For orientation: Quantitative high-throughput screening tests each substance at several concentrations.
Experiment [2] is described as follows: qHTS assay to test for compound auto fluorescence at 460 nm (blue) in HEK293 cell free culture (AID 720681). The gist of the method:
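Test compounds were pinned into cell-free culture medium (DMEM with 10% FBS) and fluorescence was read directly at Ex/Em 405/460 nm. Signals were expressed as fluorescence equivalents of triamterene, with DMSO vehicle as control.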

Experiment [3] can be described thus: qHTS assay to test for compound auto fluorescence at 535 nm (green) in HEK293 cell free culture (AID 720682). The procedure, abridged:
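Each library compound, or DMSO control, is added by pintool to medium alone, comprising DMEM and 10% FBS. Emission at 535 nm following 485 nm excitation is quantified against fluorescein.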

Experiment [4] can be described thus: qHTS assay to test for compound auto fluorescence at 590 nm (red) in HEK293 cell free culture (AID 720683). The gist of the method:
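Tox21 10K library compounds were pinned into cell-free DMEM with 10% FBS and fluorescence was read at excitation 540 nm. Activity is expressed as Rose Bengal sodium equivalency.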

A short description of experiment [5]: qHTS assay to test for compound auto fluorescence at 590 nm (red) in HepG2 cell free culture (AID 720684). The procedure, abridged:
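Readout: intrinsic compound fluorescence at 590 nm emission after 540 nm excitation, scaled to Rose Bengal sodium. Matrix was cell-free MEM with 10% FBS; DMSO vehicle wells served as control.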

Experiment [6] can be described thus: qHTS assay to test for compound auto fluorescence at 460 nm (blue) in HepG2 cell free culture (AID 720685). The gist of the method: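 Cell-free plates of MEM plus 10% FBS received 23 nL compound or DMSO vehicle; blue-channel (405/460 nm) intensity scored against triamterene as reference fluorophore.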
A short description of experiment [7]: qHTS assay to test for compound auto fluorescence at 535 nm (green) in HepG2 cell free culture (AID 720686).
Experiment [8] can be described thus: qHTS assay to test for compound auto fluorescence at 460 nm (blue) in HepG2 cells (AID 720687). The gist of the method:
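Cells (2,000/well in MEM with 10% FBS) attached overnight at 37 C, then were exposed to compound or DMSO for 1 hr at 37 C, 5% CO2. Fluorescence read at Ex/Em 405/460 nm, expressed as triamterene-equivalent signal.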

In experiment [9] the target is Glucocorticoid receptor (Homo sapiens) (UniProt P04150). The experiment in a line: qHTS assay to identify small molecule agonists of the glucocorticoid receptor (GR) signaling pathway (AID 720691; active means well fitted activation curve with a large enough effect in the signal ratio in the repeat runs, not every such curve was filed as active; the % refers to the signal ratio). The settings on record: GR-bla HeLa, beta-lactamase reporter ratio, 18 h; activation: at 62.4 µM (top of the series). The gist of the method: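 Compounds in DMSO, alongside positive controls, were added to GR-bla HeLa reporter cells and incubated 18 h at 37 C; GRE-driven beta-lactamase was detected by fluorescence after 2 h with FRET substrate at room temperature.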
Chain of Glucocorticoid receptor (Homo sapiens) (P04150 whole entry, looked up): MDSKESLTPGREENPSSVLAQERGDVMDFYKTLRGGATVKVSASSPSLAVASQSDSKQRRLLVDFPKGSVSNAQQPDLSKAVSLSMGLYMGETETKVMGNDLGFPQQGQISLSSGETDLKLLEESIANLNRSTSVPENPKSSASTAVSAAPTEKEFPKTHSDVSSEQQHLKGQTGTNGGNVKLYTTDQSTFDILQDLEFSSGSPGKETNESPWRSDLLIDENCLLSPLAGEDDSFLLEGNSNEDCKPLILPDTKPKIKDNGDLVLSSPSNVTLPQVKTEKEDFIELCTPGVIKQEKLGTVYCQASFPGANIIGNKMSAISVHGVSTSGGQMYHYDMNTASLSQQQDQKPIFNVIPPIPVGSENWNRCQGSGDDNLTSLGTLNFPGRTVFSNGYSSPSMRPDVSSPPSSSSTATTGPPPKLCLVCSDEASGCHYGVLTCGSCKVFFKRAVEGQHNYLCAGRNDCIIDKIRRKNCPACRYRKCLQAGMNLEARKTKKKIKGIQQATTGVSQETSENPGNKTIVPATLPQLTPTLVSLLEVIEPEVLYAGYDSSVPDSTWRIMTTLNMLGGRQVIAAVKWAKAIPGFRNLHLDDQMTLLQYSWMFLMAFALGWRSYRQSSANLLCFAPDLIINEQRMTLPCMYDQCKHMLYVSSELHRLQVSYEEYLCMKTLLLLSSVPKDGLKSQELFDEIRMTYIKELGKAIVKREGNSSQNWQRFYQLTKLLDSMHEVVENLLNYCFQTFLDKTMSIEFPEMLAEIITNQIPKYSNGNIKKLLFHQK

The target is the same in experiment [10]. Kind of experiment: qHTS assay to identify small molecule antagonists of the glucocorticoid receptor (GR) signaling pathway (AID 720692; active means well fitted inhibition curve with a large enough effect in the signal ratio in the repeat runs, not every such curve was filed as active; the % refers to the signal ratio). The gist of the method:
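In a 1536-well cell format, compounds were added 4 h after seeding GR-bla HeLa cells, together with dexamethasone at 5 nM final; reporter activity was measured by FRET-substrate fluorescence following 18 h at 37 C.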

The nature of experiment [11]: qHTS assay to identify small molecule antagonists of the glucocorticoid receptor (GR) signaling pathway - cell viability counter screen (AID 720693). Further: nearly all actives have a fitted effect of over 55% in size.
Experiment [12] in a line: qHTS assay for identifying genotoxic compounds that show differential cytotoxicity against isogenic chicken DT40 cell lines with known DNA damage response pathways - wild type cell line (AID 743012). Further: nearly all actives have a fitted effect of over 60% in size. Further: potency means the concentration at half of the fitted maximal effect. The gist of the method: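 Viability of DNA repair-proficient chicken DT40 cells was assessed by CellTiter-Glo luminescence following 40 h compound exposure at 37 C/5% CO2.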

Experiment [13] is described as follows: qHTS assay for identifying genotoxic compounds that show differential cytotoxicity against isogenic chicken DT40 cell lines with known DNA damage response pathways - Rev3 mutant cell line (AID 743014). Further: nearly all actives have a fitted effect of over 55% in size.
The nature of experiment [14]: qHTS assay for identifying genotoxic compounds that show differential cytotoxicity against isogenic chicken DT40 cell lines with known DNA damage response pathways - Rad54/Ku70 mutant cell line (AID 743015). Further: nearly all actives have a fitted effect of over 60% in size.
Experiment [15] is described as follows: qHTS assay to identify small molecule antagonists of the androgen receptor (AR) signaling pathway - cell viability counter screen (AID 743033; further: nearly all actives have a fitted effect of over 45% in size).
Experiment [16] can be described thus: qHTS assay to identify small molecule antagonists of the androgen receptor (AR) signaling pathway using the MDA cell line - cell viability counter screen (AID 743041; further: nearly all actives have a fitted effect of over 45% in size). The gist of the method: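 qHTS viability read-out; MDA-kb2 AR-luc; R1881-stimulated; 16 h exposure at 37C, 0% CO2; CellTiter-Fluor, 30 min; fluorescence intensity.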

Consider `CCN(CC)CCOC[C@H]1O[C@@H](O)[C@H](OCCN(CC)CC)[C@@H](O)[C@@H]1O`, for which the call in [1], in [3], in [4] and in [5] was inactive. Besides, the Potency entry in [2], in [6], in experiment [7], in [8], in experiment [9] and in experiment [10] was “inactive” each time. For the same compound, the Potency entry in experiment [11], in [12], in experiment [13], in experiment [14], in experiment [15] and in experiment [16] was “inactive” throughout.
`CN[C@H](CC(C)C)C(=O)N[C@H]1C(=O)N[C@@H](CC(N)=O)C(=O)N[C@H]2C(=O)N[C@H]3C(=O)N[C@H](C(=O)N[C@@H](C(=O)O)c4cc(O)cc(O)c4-c4cc3ccc4O)[C@H](O)c3ccc(c(Cl)c3)Oc3cc2cc(c3O[C@@H]2O[C@H](CO)[C@@H](O)[C@H](O)[C@H]2O[C@H]2C[C@](C)(N)C(O)[C@H](C)O2)Oc2ccc(cc2Cl)[C@H]1O` (stereo partly drawn): the compound was called inactive in [1], in [3], in [4] and in [5]. The Potency result in experiment [2], in experiment [6], in [7], in experiment [8], in [9] and in experiment [10] was “inactive” throughout. Moreover, the Potency entry in [11], in experiment [12], in [13], in experiment [14], in [15] and in experiment [16] was “inactive” each time.
For the compound `CC(=O)O[C@H]1C[C@@H]2CC[C@@H]3[C@H](CC[C@@]4(C)[C@H]3C[C@H]([N+]3(C)CCCCC3)[C@@H]4OC(C)=O)[C@@]2(C)C[C@@H]1[N+]1(C)CCCCC1`, the outcome in experiment [1], in experiment [3], in experiment [4] and in experiment [5] was inactive. Besides, the Potency result in [2], in [6], in [7], in experiment [8], in experiment [9] and in experiment [10] was “inactive” throughout. The Potency result in [11], in experiment [12], in [13], in [14], in [15] and in [16] was “inactive” throughout.
On to `CC1(C)S[C@@H]2[C@H](NC(=O)[C@@H](NC(=O)N3CCNC3=O)c3ccccc3)C(=O)N2[C@H]1C(=O)O`, for which the compound was called inactive in experiment [1], in [3], in experiment [4] and in experiment [5]. The Potency entry in experiment [2], in experiment [6], in experiment [7], in experiment [8], in experiment [9] and in [10] was “inactive” each time. Besides, the Potency result in experiment [11], in [12], in experiment [13], in [14], in [15] and in experiment [16] was “inactive” throughout.
`CN(C/C=C/c1ccccc1)Cc1cccc2ccccc12`: the result in experiment [1], in experiment [3], in experiment [4] and in experiment [5] was inactive. In addition, the Potency entry in [2], in [6], in experiment [7], in [8], in [9] and in [10] was “inactive” each time. For the same compound, the Potency entry in experiment [11], in experiment [15] and in experiment [16] was “inactive” in each case. For the same compound, the Potency in experiment [12] is 26.6 µM (active).
Consider `CCCCCN=C(N)N/N=C/c1c[nH]c2ccc(OC)cc12`, for which the outcome in experiment [1], in [3], in experiment [4] and in experiment [5] was inactive. The Potency result in experiment [2], in [6], in [7], in experiment [8], in experiment [9] and in [10] was “inactive” in each case. In addition, the Potency result in [11], in [12], in experiment [13], in experiment [15] and in experiment [16] was “inactive” throughout.
With `Cc1ccc(C(C)(C)c2ccc(C)cc2)cc1`, the result in experiment [1], in experiment [3], in experiment [4] and in [5] was inactive. The Potency result in experiment [2], in experiment [6], in [7], in experiment [8], in [9] and in [10] was “inactive” throughout. Besides, the Potency result in [11], in [12], in experiment [13], in experiment [15] and in [16] was “inactive” throughout.
